# C diff HTS – C. difficile growth inhibition; growth activity, negative = inhibition, % at 16 µg/mL (by protocol); AID 1259249; Clostridium difficile clinical isolate growth, OD600, 24 h; stronger effect = lower value; 86,000 tested, 0.25% active;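 active means mean growth activity at or below -80% and every replicate also at or below -80%; inconclusive means mean at or below -80% but some replicate above -80%; inactive means mean growth activity above -80%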
# Pf Dd2 growth – inhibitors of Plasmodium falciparum Dd2 growth. activity change, % at 10 µM. 94,000 tested, 2.3% active. P. falciparum Dd2 growth, SYBR Green, 72 h; stronger effect = lower value; in the data active means activity change below about -80%; inconclusive means no clear call, values can overlap the other calls
# Hits are given with their value; i = inactive; ? = inconclusive; nt = no result shown; ! = a repeat was not active. Sampled rows, rich in hits. Any-hit rate of the full collection: about 2.3%.
SMILES,C diff HTS,Pf Dd2 growth
COc1ccc(C#Cc2ccc([C@H]3[C@@H](CO)N4CCCCN(Cc5ccncc5)C[C@H]34)cc2)cc1,i,-83.4
COc1ccc2c3c(n(C)c2c1)[C@H](CO)N(C(=O)C1CCCC1)CC31CN(C(=O)CC2CC2)C1,i,-85
CCCNC(=O)Nc1ccc2c(c1)OC[C@H](C)N(Cc1ccccc1)C[C@H](C)[C@@H](OC)CN(C)C2=O,i,i
CCC(=O)N[C@@H]1CC[C@@H](CCNC(=O)Nc2ccc(C(F)(F)F)cc2)O[C@@H]1CO,nt,i
C[C@@H]1CN([C@H](C)CO)C(=O)c2cc(NC(=O)Nc3ccccc3)ccc2O[C@@H](C)CCCCO[C@@H]1CN(C)Cc1ccc2c(c1)OCO2,i,-84
Cc1ccc(S(=O)(=O)N(C)C[C@H]2OCCCC[C@@H](C)Oc3ccc(NC(=O)NC4CCCCC4)cc3C(=O)N([C@@H](C)CO)C[C@@H]2C)cc1,i,?
C[C@H](CO)N1C[C@H](C)[C@@H](CN(C)S(=O)(=O)c2cn(C)cn2)Oc2c(NC(=O)Nc3ccccc3)cccc2C1=O,i,i
C[C@@H]1CN([C@H](C)CO)S(=O)(=O)c2ccc(-c3ccncc3)cc2O[C@@H]1CN(C)Cc1ccc(Oc2ccccc2)cc1,i,-87
O=C(C1CC1)N1C[C@@H]2N[C@H](C1)C2c1ccc(-c2ccccc2F)cc1 (stereo partly specified),i,-87.1!
Cc1ccc(S(=O)(=O)N(C)C[C@@H]2Oc3ccc(NS(=O)(=O)c4ccccc4)cc3C(=O)N([C@@H](C)CO)C[C@@H]2C)cc1,i,i
Cc1noc(C)c1S(=O)(=O)N(C)C[C@H]1OCCCC[C@@H](C)Oc2ccc(NC(=O)CCCCCC(=O)Nc3ccccc3N)cc2C(=O)N([C@@H](C)CO)C[C@@H]1C,i,-81
OC[C@@H]1[C@@H](c2ccc(C#Cc3cccnc3)cc2)[C@@H]2CN(Cc3ccccc3F)CCCCN12,i,i
COc1ccc2c3c(n(C)c2c1)[C@@H](CO)N(C(=O)CN(C)C)CC31CCN(C(=O)CN(C)C)CC1,i,i
C[C@@H]1CCCCO[C@@H](CN(C)S(=O)(=O)c2ccccc2)[C@@H](C)CN([C@@H](C)CO)C(=O)c2cc(NC(=O)Nc3ccc(F)cc3)ccc2O1,i,-81
N#Cc1cccc(-c2ccc(C3[C@@H]4CN(C(=O)C5CC5)C[C@H]3N4)cc2)c1 (stereo partly specified),i,-90!
CCCNC(=O)N1C[C@H](C)[C@H](OC)CN(C)C(=O)c2ccc(NC(=O)CC)cc2OC[C@@H]1C,i,i
COc1ccccc1CN1CC[C@@H]2[C@H](CO)Nc3ccc(-c4cccc(F)c4)cc3[C@@H]21,i,i
C[C@@H]1CN([C@H](C)CO)S(=O)(=O)c2ccc(C#Cc3ccncc3)cc2O[C@@H]1CN(C)C(=O)C1CC1,nt,i
C[C@@H]1CN([C@@H](C)CO)C(=O)CCCn2nncc2CO[C@H]1CN(C)S(=O)(=O)c1cccc(C#N)c1,nt,i
CC(C)NC(=O)Nc1ccc2c(c1)C(=O)N([C@H](C)CO)C[C@H](C)[C@H](CN(C)Cc1ccc(C(=O)Nc3ccccc3N)cc1)OCCCC[C@@H](C)O2,i,?
C[C@@H]1CCCCO[C@@H](CN(C)C(=O)Nc2cccc3ccccc23)[C@@H](C)CN([C@H](C)CO)C(=O)c2cc(NC(=O)Nc3ccc4c(c3)OCO4)ccc2O1,i,-87
C[C@H]1CN([C@@H](C)CO)C(=O)Cc2cc(NC(=O)Nc3cccc4ccccc34)ccc2O[C@@H]1CN(C)CC1CCCCC1,i,i
CCCNC(=O)N1CC2(CCN(S(=O)(=O)c3ccc(OC)cc3)CC2)c2c(n(C)c3cc(OC)ccc23)[C@@H]1CO,i,-86
CCCNC[C@H]1[C@@H](c2ccc(C3=CCCCC3)cc2)[C@@H](CO)N1C(=O)C1CCC1,i,-83
CN1CCN(C(=O)C[C@@H]2C[C@@H]3c4cc(NC(=O)Nc5ccccc5F)ccc4O[C@@H]3[C@H](CO)O2)CC1,i,i
SMILES,C diff HTS,Pf Dd2 growth
COc1ccc2c3c([nH]c2c1)[C@H](CO)N(C)CC31CCN(S(=O)(=O)c2cccc(F)c2)CC1,i,i
O=C(C[C@H]1CC[C@H]2[C@@H](COC[C@@H](O)CN2C(=O)Nc2ccc(Cl)c(Cl)c2)O1)NCc1ccc(F)cc1,i,i
COc1ccccc1CN1CC[C@@H]2[C@@H](CO)Nc3ccc(-c4cccc(F)c4)cc3[C@@H]21,i,i
CCCNC(=O)N1C[C@@H](C)[C@@H](OC)CN(C)C(=O)c2cc(NS(=O)(=O)CC(F)(F)F)ccc2OC[C@@H]1C,nt,i
C[C@@H]1CCCCO[C@@H](CN(C)C(=O)Nc2cccc3ccccc23)[C@@H](C)CN([C@@H](C)CO)C(=O)c2cc(NC(=O)Nc3ccc(C(F)(F)F)cc3)ccc2O1,i,-91
C[C@H](CO)N1C[C@H](C)[C@@H](CN(C)C(=O)Nc2cccc3ccccc23)Oc2ccc(NC(=O)Nc3ccc(C(F)(F)F)cc3)cc2C1=O,i,-95.8
COc1ccccc1-c1ccc2c(c1)O[C@H](CN(C)CC1CCOCC1)[C@H](C)CN([C@H](C)CO)S2(=O)=O,i,i
C[C@@H]1CN([C@@H](C)CO)S(=O)(=O)c2ccc(C#Cc3ccncc3)cc2O[C@H]1CN(C)S(=O)(=O)c1ccc(F)cc1,i,-86
Cc1noc(C)c1S(=O)(=O)Nc1ccc2c(c1)C(=O)N([C@@H](C)CO)C[C@H](C)[C@H](CN(C)S(=O)(=O)c1ccc(Cl)cc1)OCCCC[C@@H](C)O2,i,i
Cc1ccc(-c2ccc3c(c2)O[C@@H](CN(C)Cc2cccnc2)[C@H](C)CN([C@@H](C)CO)S3(=O)=O)cc1,i,-81
C/C=C/c1ccc([C@H]2[C@@H](CO)N(CC3CC3)[C@@H]2CNC(=O)NC(C)C)cc1,i,i
COc1ccc(C#Cc2ccc3c(c2)[C@@H]2[C@@H](CCN2C(=O)c2ccncc2)[C@@H](CO)N3)cc1,i,i
CO[C@@H]1CN(C)C(=O)c2ccc(NC(=O)NC(C)C)cc2OC[C@@H](C)N(Cc2ccccc2)C[C@H]1C,i,-85
CCC(=O)Nc1ccc2c(c1)OC[C@H](C)N(Cc1ccccn1)C[C@H](C)[C@H](OC)CN(C)C2=O,nt,-84
CO[C@H]1CN(C)C(=O)c2ccc(NC(=O)Nc3ccc(C(F)(F)F)cc3)cc2OC[C@@H](C)NC[C@@H]1C,nt,i
COc1ccc(NC(=O)N(C)C[C@H]2OCCCC[C@H](C)Oc3ccc(NC(=O)Nc4cccc5ccccc45)cc3C(=O)N([C@@H](C)CO)C[C@H]2C)cc1,i,-85
C[C@@H]1CN([C@@H](C)CO)C(=O)c2cc(NC(=O)Nc3ccc(F)cc3)ccc2O[C@@H](C)CCCCO[C@@H]1CN(C)S(=O)(=O)c1ccccc1,i,-84
O=C(CC1CC1)N1CC2(C1)[C@H](c1ccccc1)[C@@H](CO)N2Cc1ccc(F)cc1,i,i
CO[C@@H]1CN(C)C(=O)c2cc(NC(=O)Nc3ccc(F)cc3)ccc2OC[C@H](C)NC[C@H]1C,i,i
COc1ccc(NC(=O)N[C@@H]2CC[C@H](CCn3cc(-c4ccc(F)cc4)nn3)O[C@H]2CO)cc1,i,i
C[C@@H]1CN([C@H](C)CO)C(=O)c2cc(NC(=O)C3CCCCC3)ccc2O[C@@H](C)CCCCO[C@H]1CN(C)Cc1ccncc1,i,i
